Data published in the OligoGym collection.

target: DHCR7; experiment: pooled miR-30 sensor sort-seq; sequence = guide strand; conditions: shRNA
Note: reference of the scale not given here.

| Sequence | sensor-assay potency score (higher = more potent) |
| --- | --- |
| TTGCAGTCTCTGGCGCTGGTGG | -0.837 |
| TTGGCTTTGGGAATGTTGGGTT | 0.501 |
| AACAGCTTGAAGTCAAACCACT | -1.51 |
| TGATACTTGTTCACAACCCCTG | -0.124 |
| TATAGGTGGAGTCTTGGCCCAG | -1.1 |
| AAGTAGTAGACGATGAAGGGGG | 0.135 |
| TTGTCGAAGATGATGGTGGGCG | -0.346 |
| TGAAGTCAAACCACTTCCCGAT | -0.223 |
| TTGAAGTCAAACCACTTCCCGA | -0.639 |
| TTGCTGTGGTGCCTCTGCCCAT | -1.54 |

target: DHPS; experiment: as above; conditions: shRNA

| Sequence | sensor-assay potency score (higher = more potent) |
| --- | --- |
| TCTTCATCCTGTGACAGTGGTT | -0.839 |
| TAATACACGGACTCTGGGTTGT | -0.152 |
| TTGGTTGCTTGGAAGCCGGTGG | -0.209 |
| TTGTGCTGCACAAGGTAGCGAA | -0.894 |
| TTCTGCTCCATCACCATCTGGT | 0.0359 |
| TACGTCCACCATGTTGTGCTGC | -0.635 |
| TTCTTCTCGATCATGGCATTGA | -0.43 |
| TGATGTAAACAGCGTAGTCGGC | -0.353 |
| TTGCTGTACAGCGCGCCCGAAG | -1.67 |
| TAGGAATGGAAGAAGATCATGT | 0.621 |
| TTCCAGCTTCTTCTCGATCATG | -1.22 |
| TGTGTTGATGTAAACAGCGTAG | -0.876 |
| TTGACTTGCTGTACAGCGCGCC | 0.283 |
| TATCCCAGGAAAATGGTGCAGC | -0.649 |
| ATTGACTTGCTGTACAGCGCGC | -0.633 |
| TTTCCGATCCTATTGATCCCGT | -0.549 |
| TCGGGCGGCAACGTCGAGCTGT | -0.875 |
| TCGAGCTGTGCTTTAGCACGGC | -0.48 |
| AAAGGTTTCAGCCACAAGCAGG | -1.41 |
| TATTGATCCCGTTCTCCCGGAG | -0.362 |
| TAAACAGCGTAGTCGGCCCCGT | -0.782 |
| TAGCTGACCAAAAAGTAGGGGA | 0.0141 |
| TGAGGTTGGATGTATATCCCAG | -0.155 |
| TTGATGTAAACAGCGTAGTCGG | -0.879 |

target: DHX35; experiment: as above; conditions: shRNA

| Sequence | sensor-assay potency score (higher = more potent) |
| --- | --- |
| TTCATTCGTAGAGACATGCTTG | 0.0862 |
| TTGAAACTTGACAAGAAGCTTT | 0.0953 |
| ATAAGGGTTGTAAACAACCGTT | -1.1 |
| TAGACTGAGGCAACTTGTCAAA | -1.05 |
| TAGATAAAAGATATCCACCGGA | -0.104 |
| TAGGCGACAGTCTTTGTCCAGA | -0.612 |
